From PubChem
VACV mCherry inh = qHTS for Stage-Specific Inhibitors of Vaccinia Orthopoxvirus: mCherry Reporter Primary qHTS; Vaccinia virus mCherry reporter infection, fluorescence; Potency, µM (titrated, usually from 36.5 µM), without a hit: at the top dose activity change, negative = inhibition, hits mostly inhibitors; 310,000 compounds, 0.63% hits; calls by dose curve; tested in A549 cells; note: nearly all actives have a fitted effect of over 35% in size
HCV inh = qHTS Assay for Inhibitors of Hepatitis C Virus (HCV); Huh7.5.1 HCVcc-Cre infection, luciferase reporter, 44 h; Potency, µM (doses to about 41.8 µM), for the others: top-dose activity change, negative = inhibition, hits mostly inhibitors; 340,000 compounds, 3.4% hits; active = well fitted inhibition curve with a large enough effect; inconclusive = small, poorly fitted or top-dose-only effect, or another doubt; inactive = no such curve, though single readings can be large or run the other way
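Compounds are dispensed onto cells plated 4 h earlier at 1,000 per well, with HCVcc-Cre virus (about 0.5 moi) added next. Following 44 h of culture, luminescent signal is measured for 15 sec after 15 min with substrate at room temperature.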
FMDV antiviral = High Throughput Screening for Foot and Mouth Disease Virus Antivirals; FMDV antiviral cell-based qHTS; Potency, µM (titrated, usually from 57.9 µM), for the others: top-dose activity change, negative = inhibition, hits mostly inhibitors; 410,000 compounds, 1.2% hits; AID 1159524, 2015; calls by dose curve; tested in HEK293T cells; note: read-out not given here; nearly all actives have a fitted effect of over 45% in size
Vaccinia Venus = qHTS for Stage-Specific Inhibitors of Vaccinia Orthopoxvirus: Venus Reporter Primary qHTS; Vaccinia virus Venus reporter expression, fluorescence; Potency, µM (series often up to 36.5 µM), inactives show at the top dose activity change, negative = inhibition, hits mostly inhibitors; 330,000 compounds, 0.46% hits; AID 720580, 2013; calls by dose curve; tested in A549 cells; note: nearly all actives have a fitted effect of over 30% in size
Marburg entry inh = qHTS for inhibitors of binding or entry into cells for Marburg Virus. Marburg virus pseudotyped entry inhibition, cell reporter. Potency, µM (titrated, usually from 37.8 µM), without a hit: at the highest dose activity change, negative = inhibition, most hits filed as inhibitors. AID 540276, 2011. 300,000 compounds, 1.8% hits; calls by dose curve; tested in HEK293 cells
Lassa entry inh = qHTS for Inhibitors of binding or entry into cells for Lassa Virus; 300,000 compounds, 1.2% hits; Lassa virus pseudotype entry inhibition, cell reporter; AID 540256, 2011; Potency, µM (highest dose often 37.9 µM), without a hit: at the top dose activity change, negative = inhibition, usual class: inhibitors; calls by dose curve; tested in HEK293 cells; note: nearly all actives have a fitted effect of over 50% in size
Active calls of the source: *; i = inactive; ? = inconclusive; . = no result given; ! = not active in a repeat; [ ] = dose if it differs, or a comment. Compounds with a hit are over-represented: about 5.3% of the library has one in this group of screens. % is set by controls: 0 for no effect and ±100 for the full control effect; potency is the fitted concentration of half-maximal effect.

SMILES | VACV mCherry inh | HCV inh | FMDV antiviral | Vaccinia Venus | Marburg entry inh | Lassa entry inh
COCc1cc(CN2CCCC2)c(O)c2ncccc12 | 14µM* | 2.8µM* | . | ? | 26µM* | ?
O=C(/C=C/c1ccc(Cl)cc1)NC(=S)Nc1ccc(NC(=O)c2ccco2)cc1 | -21% | ? | -22% | -29% | ? | 1.6µM*
CC(C)(C)OC(=O)NCc1ccc(CNC(=O)c2[nH]cnc2C(=O)Nc2ccccc2F)cc1 | ? | . | 20µM* | ? | . | .
FC(F)(F)COc1nc(N2CCOCC2)nc(N(c2ccccc2)c2ccccc2)n1 | ? | ? | ? | ? | 13µM* | ?
CC(=O)N1CCN(c2ccc(Nc3ncnc4c3oc3ccccc34)cc2)CC1 | -14%[1.46 µM] | ? | 28µM* | ? | ? | ?
O=C(Oc1c(CN2CCOCC2)cc(Cl)c2cccnc12)c1cccs1 | ? | ? | -17% | ? | 10µM* | ?
C=C(C)COc1ccc(-c2[nH]ncc2Oc2ccccc2OCC)c(O)c1 | . | ? | -9% | ? | ? | ?
Cn1cc(CNC2CCN(c3cccc(NC(=O)c4cccnc4)c3)CC2)cn1 | -9% | . | -8% | -2% | . | .
CCOc1c(Br)cc(CNC2CCCCCCC2)cc1OC | . | 11µM* | ? | . | . | .
COc1ccc(C[C@H]2CN3C(=NC[C@@H]3Cc3ccccc3)N2CCNC(=O)c2ccc(C)c(Br)c2)cc1 | ? | ? | ? | 13µM* | . | .
COc1ccc(Br)cc1/C=C/C(=O)Nc1c(C)cccc1C | . | ? | -7% | . | ? | -19%
COc1ccc(OCc2cccc(C(=O)Nc3ccc(CN4CCCCC4)cc3)c2)cc1 | -13% | -27% | -25% | -14% | ? | ?
Cc1ccc(C)c(S(=O)(=O)NCc2nc(N3CCCC3)c3cc(Cl)ccc3n2)c1 | -9% | . | -1% | -5% | . | .
Cc1ccc(S(=O)(=O)N2CCC3(CC2)OCCN3S(=O)(=O)c2c(C)cc(C)cc2C)cc1 | -8% | 10µM* | -13% | 1% | 6% | ?
Cc1nc(-c2ccc3c(c2)OCCCO3)cs1 | i | -15% | 16% | -7% | -17% | ?
O=C(Nc1ccc(Oc2ccccc2)cc1)c1ccc2sc([C@H]3C[C@H](O)[C@@H](CO)O3)nc2c1 | ? | . | 16µM* | ? | . | .
CCCCCC(=O)O[C@]1(C(C)=O)CC[C@H]2[C@@H]3CCC4=CC(=O)CC[C@]4(C)[C@H]3CC[C@@]21C | ? | ? | 0% | -29% | 10µM* | -18%
COc1ccc(-c2nc3cc(C)ccc3cc2CN(C(=O)c2csc(C)n2)C2CC2)cc1OC | -7% | . | -8% | -2% | . | .
CC(C)(C)NCC(O)c1ccc(O)c(CO)c1 (stereo not given) | -26% | . | 5% | -13% | ? | ?
COc1ccc(-c2cnc(SCC(=O)Nc3nc(C(C)(C)C)cs3)n2Cc2ccco2)cc1 | . | 4.5µM* | ? | -17% | ? | 13µM*
CCOc1ccc(NC2=CC(=O)C(=O)c3ccccc32)cc1 | ? | ? | 7% | ? | ? | ?
Cc1ccccc1NC(=O)c1cccc(C(=O)Nc2ccccc2C)n1 | -18% | 2% | -18% | -11% | -10%[46.1 µM] | 3%[46.1 µM]
CCC(=O)N(CCC(Cc1ccccc1)c1ccc2c(c1)OCO2)Cc1ccccc1F (stereo not given) | ? | -17% | ? | ? | 13µM* | ?
Cn1cc(/C=C/c2cc[n+](C)cc2)c2cc(Cl)ccc21 | ? | ? | -16% | -3% | ? | ?
CCc1nc2ccc(C(=O)NCCCN3CCN(c4ccccc4F)CC3)cc2nc1CC | -3% | 4.5µM* | 0% | -20% | 10µM* | ?
SMILES | VACV mCherry inh | HCV inh | FMDV antiviral | Vaccinia Venus | Marburg entry inh | Lassa entry inh
C[C@@H](ON=C1[C@H]2CCn3c(=O)n(-c4ccccc4)c(=O)n3[C@@H]2[C@H](O)[C@@H]2O[C@H]12)c1cn([C@H](CO)Cc2ccccc2)nn1 | . | . | . | . | -23%[14.2 µM] | ?
O=C(Nc1ccc(N2CCOCC2)cc1)c1cnccn1 | 15% | -4% | -59% | -5% | ? | 2.2µM*
N/C(=N\OC(=O)c1cc(Cl)ccc1Cl)c1ccccn1 | . | 11µM* | -15% | . | 4.1µM* | 6.5µM*
O=C(C[n+]1cccc2cc(Cl)ccc21)c1ccc(I)cc1 | -16% | . | . | 78% | . | .
COc1cc(OC)c(CN2CCOc3ccc(CN4CCC(O)CC4)cc3C2)c(OC)c1 | -17% | . | -12% | -4% | . | .
O=C(COc1ccccc1Cl)Nc1ccc2[nH]c(=O)[nH]c2c1 | -23% | -22% | -12% | -17% | 0% | -8%[46.1 µM]
Cc1ccc(-c2nc(CS(=O)CC(=O)NCCN(CC(C)C)CC(C)C)c(C)o2)cc1 (stereo not given) | . | 11µM*! | -16% | . | ? | 1%
CC(=O)Nc1ccc(NC(=O)COC(=O)C2(c3ccc(Cl)cc3)CCCC2)cc1 | i | ? | 28µM* | -26% | 13µM* | ?
COc1ccc(-c2cc(C)no2)cc1S(=O)(=O)N1CCN(c2cccc(C)c2)C(C)C1 (stereo not given) | ? | 10µM* | ? | ? | . | ?
CCCCN(CC)CCCNC(=O)c1cc2c(=O)[nH]c3ccccc3c2n1C | 3% | . | -12% | 0% | ? | 0%[46.1 µM]
Cc1ccc(/C=C/C(=O)Nc2ccccc2C(N)=O)cc1 | -2% | -1% | -19% | -14% | 13µM* | ?
COc1ccc(CN2CCC(n3cc(C(=O)N4CCCCC4)nn3)CC2)c(OC)c1 | -12% | . | -10% | -9% | . | .
COC(=O)c1ccc2c(=O)n(CCCCCC(=O)NCc3ccc(OC)cc3)c(=O)[nH]c2c1 | -13% | . | -14% | -15% | . | 10%[46.1 µM]
CSc1ccc(CN2CCC2(C)C(=O)Nc2cccc(NS(C)(=O)=O)c2)cc1 (stereo not given) | 3% | . | -26% | -15% | . | .
COc1nc(N/N=C/c2ccc(-c3ccccc3[N+](=O)[O-])o2)nc(N2CCOCC2)n1 | i | 11µM* | -11% | -7% | ? | 1%
CSCc1cc(C(=O)NC2CC2)c(N)s1 | -18% | . | -6% | 7% | . | .
CCCCCCCc1nn2c(=O)cc(O)nc2s1 | -10% | 42% | -19% | -3% | 27% | 10%
CCC(CO)Oc1cc(NCc2ccc(C(F)(F)F)cc2)c2ncn(C(C)C)c2c1 (stereo not given) | -26% | 11µM* | -21% | -22% | . | .
C[N+]1(CC(=O)c2ccc(F)cc2)CCc2ccccc2C1 (stereo not given) | i | . | . | -8% | . | .
Cc1cc(/C=N/n2cnnc2)c(C)n1-c1ccc(OCc2ccc(F)cc2)cc1 | -29% | 11µM* | . | -25% | ? | ?
CCN(CC)CCN(Cc1cc2cccc(C)c2[nH]c1=O)C(=S)Nc1ccccc1 | i | ? | -18% | 0% | ? | 7%
O=C(/C=C/c1ccccc1)Nc1ccc(CN2CCOCC2)cc1 | . | 2% | 33% | . | . | .
COc1ccc(C(C)(C)NC(=O)C2CCC(=O)N(C3CCCC3)C2)cc1OC (stereo not given) | -22% | -11% | 10% | -11% | 16% | 11%
